About 2,000 (36%) of roughly 5,500 compounds were called active. Roughly 18% stayed inconclusive and do not appear here. Cut-off read from the data, not from the text of the source: active = normalized growth mostly below about 0.91 (no sharp cut-off); inconclusive = no clear call, values can overlap the other calls; inactive = mostly above about 0.92. This is one part of the list.
Assay: chemical genetic growth profiling, strain panel (AID 1159580);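 note: tested at 20 µM; growth read once vehicle control cultures reached saturation at 30 °C; 1 = growth at the plate median or of vehicle wells; lower values mean less growth of the strain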
Conditions: growth OD

Measured: normalized growth

CO[C@@]1(NC(=O)CSCC#N)C(=O)N2C(C(=O)O)=C(CSc3nnnn3C)CSC21 (some centres not stated)
inactive: S. cerevisiae deletion strains, locus YJR075W, strain HOC1, active compounds read low 1.01 | S. cerevisiae deletion strains, locus YKL009W, strain mrt4, active compounds read low 1.04 | S. cerevisiae deletion strains, locus YKL068W, active compounds read low 1.02 | S. cerevisiae deletion strains, locus YKL085W, strain MDH1 (second series), active compounds read low 1.03 | S. cerevisiae deletion strains, locus YKL085W, strain MDH1, active compounds read low 1.03 | S. cerevisiae deletion strains, locus YKL160W, strain elf1, active compounds read low 0.959 | S. cerevisiae deletion strains, locus YKL190W, strain CNB1, active compounds read low 0.995 | S. cerevisiae deletion strains, locus YKR001C, strain vps1, active compounds read low 1.04 | S. cerevisiae deletion strains, locus YKR026C, strain gcn3, active compounds read low 0.996 | S. cerevisiae deletion strains, locus YKR091W, strain srl3, active compounds read low 0.982 | S. cerevisiae deletion strains, locus YLL001W, strain dnm1, active compounds read low 0.96 | S. cerevisiae deletion strains, locus YLL026W, active compounds read low 0.986 | S. cerevisiae deletion strains, locus YLL041C, strain sdh2, active compounds read low 0.978 | S. cerevisiae deletion strains, locus YLR027C, strain aat2, active compounds read low 0.99 | S. cerevisiae deletion strains, locus YLR039C, strain RIC1, active compounds read low 1.07 | S. cerevisiae deletion strains, locus YLR058C, strain SHM2, active compounds read low 1.01 | S. cerevisiae deletion strains, locus YLR102C, strain apc9, active compounds read low 1.04 | S. cerevisiae deletion strains, locus YLR113W, strain HOG1, active compounds read low 0.96 | S. cerevisiae deletion strains, locus YLR221C, strain rsa3, active compounds read low 0.98 | S. cerevisiae deletion strains, locus YLR258W, strain gsy2, active compounds read low 0.98 | S. cerevisiae deletion strains, locus YLR262C, strain YPT6 (second series), active compounds read low 0.981 | S. cerevisiae deletion strains, locus YLR262C, strain YPT6, active compounds read low 1.09 | S. cerevisiae deletion strains, locus YLR268W, strain sec22, active compounds read low 1.02 | S. cerevisiae deletion strains, locus YLR320W, strain mms22, active compounds read low 0.953 | S. cerevisiae deletion strains, locus YLR330W, strain CHS5, active compounds read low 1.01 | S. cerevisiae deletion strains, locus YLR342W, strain FKS1 (second series), active compounds read low 1.01 | S. cerevisiae deletion strains, locus YLR342W, strain FKS1, active compounds read low 0.967 | S. cerevisiae deletion strains, locus YLR357W, strain rsc2, active compounds read low 0.915 | S. cerevisiae deletion strains, locus YLR370C, strain arc18, active compounds read low 0.984 | S. cerevisiae deletion strains, locus YLR371W, strain rom2, active compounds read low 1.04 | S. cerevisiae deletion strains, locus YLR384C, strain iki3, active compounds read low 1 | S. cerevisiae deletion strains, locus YLR418C, strain cdc73, active compounds read low 1.04 | S. cerevisiae deletion strains, locus YML016C, strain PPZ1, active compounds read low 1.01 | S. cerevisiae deletion strains, locus YML032C, strain rad52, active compounds read low 1.05 | S. cerevisiae deletion strains, locus YML120C, strain ndi1, active compounds read low 0.988 | S. cerevisiae deletion strains, locus YML124C, strain tub3, active compounds read low 1.02 | S. cerevisiae deletion strains, locus YMR058W, strain fet3, active compounds read low 1.01 | S. cerevisiae deletion strains, locus YMR078C, strain ctf18, active compounds read low 1.03 | S. cerevisiae deletion strains, locus YMR125W, strain sto1, active compounds read low 1.01 | S. cerevisiae deletion strains, locus YMR129W, active compounds read low 0.995 | S. cerevisiae deletion strains, locus YMR205C, strain PFK2, active compounds read low 0.965 | S. cerevisiae deletion strains, locus YMR223W, strain ubp8, active compounds read low 1.04 | S. cerevisiae deletion strains, locus YMR231W, strain pep5, active compounds read low 0.985 | S. cerevisiae deletion strains, locus YMR263W, strain SAP30, active compounds read low 1.01 | S. cerevisiae deletion strains, locus YMR307W, strain GAS1, active compounds read low 1.05 | S. cerevisiae deletion strains, locus YNL067W, strain RPL9B, active compounds read low 1.01 | S. cerevisiae deletion strains, locus YNL071W, strain lat1, active compounds read low 0.991 | S. cerevisiae deletion strains, locus YNL128W, strain TEP1, active compounds read low 1.02 | S. cerevisiae deletion strains, locus YNL153C, strain GIM3, active compounds read low 1.01 | S. cerevisiae deletion strains, locus YNL183C, strain NPR1, active compounds read low 0.926 | S. cerevisiae deletion strains, locus YNL209W, strain ssb2, active compounds read low 0.988 | S. cerevisiae deletion strains, locus YNL233W, strain BNI4, active compounds read low 1.02 | S. cerevisiae deletion strains, locus YNL248C, strain rpa49, active compounds read low 0.973 | S. cerevisiae deletion strains, locus YNL250W, strain rad50, active compounds read low 1.05 | S. cerevisiae deletion strains, locus YNL271C, strain bni1, active compounds read low 1.04 | S. cerevisiae deletion strains, locus YNL298W, strain CLA4, active compounds read low 1.04 | S. cerevisiae deletion strains, locus YNL307C, strain MCK1, active compounds read low 1.04 | S. cerevisiae deletion strains, locus YNL322C, strain KRE1 (second series), active compounds read low 0.959 | S. cerevisiae deletion strains, locus YNL322C, strain KRE1, active compounds read low 1.02 | S. cerevisiae deletion strains, locus YNR049C, strain mso1, active compounds read low 0.975 | S. cerevisiae deletion strains, locus YNR052C, strain pop2, active compounds read low 1.05 | S. cerevisiae deletion strains, locus YOL006C, strain TOP1, active compounds read low 1.03 | S. cerevisiae deletion strains, locus YOL012C, strain htz1 1.23 | S. cerevisiae deletion strains, locus YOL147C, strain pex11, active compounds read low 1.03 | S. cerevisiae deletion strains, locus YOR001W, strain rrp6, active compounds read low 1.01 | S. cerevisiae deletion strains, locus YOR061W, strain CKA2, active compounds read low 1.01 | S. cerevisiae deletion strains, locus YOR069W, strain VPS5, active compounds read low 1.01 | S. cerevisiae deletion strains, locus YOR070C, strain gyp1, active compounds read low 0.989 | S. cerevisiae deletion strains, locus YOR080W, strain dia2, active compounds read low 0.997 | S. cerevisiae deletion strains, locus YOR083W, strain WHI5, active compounds read low 0.913 | S. cerevisiae deletion strains, locus YOR106W, strain vam3, active compounds read low 0.968 | S. cerevisiae deletion strains, locus YOR136W, strain idh2, active compounds read low 1.04 | S. cerevisiae deletion strains, locus YOR144C, strain elg1, active compounds read low 1.02 | S. cerevisiae deletion strains, locus YOR184W, strain ser1, active compounds read low 1.05 | S. cerevisiae deletion strains, locus YOR231W, strain MKK1, active compounds read low 0.976 | S. cerevisiae deletion strains, locus YOR265W, strain rbl2, active compounds read low 0.974 | S. cerevisiae deletion strains, locus YOR270C, strain vph1, active compounds read low 0.993 | S. cerevisiae deletion strains, locus YOR290C, strain snf2, active compounds read low 0.966 | S. cerevisiae deletion strains, locus YOR316C, strain cot1, active compounds read low 1.03 | S. cerevisiae deletion strains, locus YPL051W, strain arl3, active compounds read low 0.98 | S. cerevisiae deletion strains, locus YPL055C, strain LGE1, active compounds read low 1.05 | S. cerevisiae deletion strains, locus YPL078C, strain atp4, active compounds read low 0.98 | S. cerevisiae deletion strains, locus YPL106C, strain sse1, active compounds read low 0.948 | S. cerevisiae deletion strains, locus YPL240C, strain hsp82, active compounds read low 0.997 | S. cerevisiae deletion strains, locus YPL241C, strain CIN2, active compounds read low 1.01 | S. cerevisiae deletion strains, locus YPL256C, strain CLN2, active compounds read low 1 | S. cerevisiae deletion strains, locus YPR119W, strain clb2, active compounds read low 1.04 | S. cerevisiae deletion strains, locus YPR141C, strain kar3, active compounds read low 1.05 | S. cerevisiae deletion strains, locus YPR163C, strain tif3, active compounds read low 1.03 | S. cerevisiae deletion strains, locus YPR167C, strain met16, active compounds read low 1.04 | S. cerevisiae deletion strains, strain wtn01, active compounds read low 1.02 | S. cerevisiae strains, strain wild type, active compounds read low 1.01
